# High-throughput results (PubChem)
# CRFBP-R2 block: antagonists of CRF-binding protein/CRF-R2 receptor complex; HEK293 CRF-R2/CRF-BP, CRF-induced calcium fluorescence; inhibition, % at 11.8 µM; actives 0.59% (n = 350,000); AID 588475;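 active = inhibition of the ligand-induced calcium signal above about 50% at the single tested concentration, limit read from the data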
# aDG glyco act: increases alpha dystroglycan glycosylation. actives 0.22% (n = 360,000). activation, % at 10 µM. Pro5-aDG cells, alpha-DG glycosylation AlphaScreen (IIH6); 0% Pro5, 100% B10-LARGE cell signal;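 active = activation of at least 8% versus controls, or a plate z-score of at least 8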;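 note: Pro5 are CHO cells carrying HIG-tagged alpha-DG that lacks glycosylation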
# Cardio protect: modulators protecting cardiomyocytes from myocardial damage; H9c2 cardiomyocytes, H2O2 injury protection, ATPLite, 2 h; protection from H2O2 cell death, % at 20 µM; actives 0.63% (n = 360,000); AID 588492;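 active = compounds giving at least 50% protection of heart cells from peroxide-induced death in the single-dose screen, raw or plate-pattern-corrected value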;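 note: 0% = DMSO wells with peroxide and 100% = DMSO wells without peroxide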
# PfGluPho inh: PfG6PD (Plasmodium falciparum) enzyme inhibition. inhibition, % at 20 µM. actives 0.78% (n = 350,000). PfGluPho enzyme, NADPH resazurin-diaphorase fluorescence;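 active = inhibition reaching at least a set limit at 20 µM in the primary screen, cut at about 59% in these data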;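 note: 0% = DMSO wells with substrate and 100% = DMSO wells lacking glucose-6-phosphate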
# FAS-TE inh: inhibitors of human fatty acid synthase thioesterase domain. recombinant FAS-TE, OMFH fluorogenic substrate, fluorescence endpoint. inhibition, % at 15 µM. actives 0.67% (n = 360,000);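 active = compounds whose normalised, plate-corrected inhibition of enzyme fluorescence in the single-dose primary screen is 50% or more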;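 note: 0% = DMSO with enzyme and 100% = substrate without enzyme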
# CRFR2-BP ag: CRF-BP/CRF-R2 complex agonism. HEK293 CRF-R2/CRF-BP, calcium dye fluorescence (FLIPR); percent of saturating CRF peptide response. activation, % at 13.2 µM. actives 0.46% (n = 350,000);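 active = activation of at least 50%, plus an integration ratio under a set limit after plate pattern correction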;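 note: plate controls were neutral control wells without compound for no effect and CRF at EC100 for full effect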
# * = called active by the depositor; nt = no result shown; ! = a repeat was not active. Sampled rows, rich in hits. Any-hit rate of the full collection: about 3.2%.
SMILES,CRFBP-R2 block,aDG glyco act,Cardio protect,PfGluPho inh,FAS-TE inh,CRFR2-BP ag
Cc1onc(-c2ccccc2)c1C(=O)NNC(=S)NC(=O)c1ccc(Br)cc1,-39,0,1,-35,1,150*
C=CCn1c(-c2ccc(N)cc2)nc2ccccc21,9,0,-2,-1,-6,0
COc1ccc(C(C(=O)NCc2ccccc2)N(Cc2ccco2)C(=O)c2snc(C(N)=O)c2N)cc1 (stereo unspecified),-2,0,80*,2,8,-1
NC(=NCc1ccccc1)c1cccc([N+](=O)[O-])c1,1,0,1,2,-2,2
COc1cccc2cc(-c3nnc(SCC(=O)Nc4nc(C)cs4)n3C)oc12,-12,0,69*,7,2,-2
COc1ccc(CCn2c(=N)c(C(=O)NCCN3CCOCC3)cc3c(=O)n4cccc(C)c4nc32)cc1OC,14,0,61*,-5,-6,-1
CC(Sc1nnc2ccccn12)C(=O)Nc1ccc2c(c1)OCO2 (stereo unspecified),23,0,5,12,-7,3
COc1cc2sc(-c3ccc(S(C)(=O)=O)cc3)c(C#CCO)c2cc1OC,2,0,53*,-14,1,0
CCN(C(=O)CSc1cc(C)c2ccc(OC)cc2n1)C1CCS(=O)(=O)C1 (stereo unspecified),98*,0,-1,-1,-4,0
COC(=O)c1c(NC(=O)c2ccco2)sc2c1CCN(C(C)C)C2,-5,1,8,1,-7,52*
O=C(CNC(=O)c1ccc(S(=O)(=O)N2CCCC2)cc1)N/N=C/c1ccccc1Cl,-16,0,-4,-6,-10,-2
S=C1SCN(Cc2ccccc2)CN1Cc1ccccc1,23,1,-3,-1,18,1
Oc1c(Br)cc(Br)cc1C=Nc1ccc2c(c1)OCCO2,-4,0,84*,18,-5,6
COc1ccc(/C=C(/NC(=O)c2ccccc2)C(=O)N/N=C/c2cccs2)cc1OC,-2,0,7,9,-4,1
CC1CCN(CCOc2ccc(OCc3ccccc3)cc2)CC1,-20,0,-4,-14,-6,6
CCN(CC(=O)Nc1ccc(OC)cc1)C(=O)c1cc(S(=O)(=O)N2CCOCC2)ccc1N1CCCC1,70*,0,0,-2,-2,-2
O=C(NCCc1ccccc1)c1n[nH]c(=O)c2ccccc12,6,0,7,1,-4,3
O=C(CSc1cccc2cccnc12)N/N=C/c1cccc(O)c1,-2,0,7,6,-9,-1
Cc1cccc(C(=O)NC2CCN(CC(=O)Nc3ccccc3Cl)CC2)c1,3,0,5,-1,5,-2
CCCOc1ccc([N+](=O)[O-])cc1C1NC(=S)NC(c2ccccc2)=C1C(=O)OCC (stereo unspecified),7,0,-16,17,66*,1
CCN1CC=C2C(C#N)=C(N)C(C#N)(C#N)[C@H](c3cccc(OC)c3OC)[C@H]2C1,-37,0,25,-2,-20,32
N#C/C(=C\c1ccc(N2CCOCC2)c([N+](=O)[O-])c1)c1nc2ccccc2[nH]1,-37,0,62*,25,14,0
Cc1ccc(C)c(C(=O)Nc2cc(C)nn2-c2nc(C)cc(C)n2)c1,-13,1,50*,-9,3,-4
Cc1ccc(S(=O)(=O)N2CCCN(c3nccc(C(F)(F)F)n3)CC2)cc1,-1,0,-6,-2,20,-1
CC1CCN(c2ccc3c(c2)S(=O)(=O)c2cccc(C(=O)NCc4ccc(F)cc4)c2C3=O)CC1,-34,0,3,-14,-161,85*
SMILES,CRFBP-R2 block,aDG glyco act,Cardio protect,PfGluPho inh,FAS-TE inh,CRFR2-BP ag
CCN(CC)c1ccc(/C=C(/C#N)c2nc3ccccc3[nH]2)c(OC(C)C)c1,-219,0,-9,16,-60,158*
CCCS(=O)(=O)c1c(S(=O)(=O)CCC)c2c(C)cccn2c1C(=O)N/N=C/c1cc(O)cc(O)c1,-4,1,53*,-26,10,1
CCc1ccc(OCC(=O)Nc2nnc(C3CCCC3)s2)cc1,-32,0,-1,-6,-4,0
CCc1nc(SCC(=O)c2ccccc2)c2c(=O)n(C)c(=O)n(C)c2n1,1,0,23,58,13,1
Cc1ccc(-c2csc3nc[nH]c(=S)c23)cc1,17,1,43,11,7,-2
Cc1ccc(C)c(-n2cc[nH]c2=S)c1,4,0,1,39,-5,0
COC(=O)c1sc2nc(C)nc(SCC(=O)C(C)(C)C)c2c1C,-5,3,-24,11,17,1
COC(=O)Cc1ccc2sc(-c3ccccc3)nc2c1,38,0,-17,-2,11,0
CCN(CC(=O)Nc1c(F)cccc1F)C(=O)CCc1nc2ccccc2c(=O)[nH]1,-1,0,64*,-1,-3,1
Cc1nnc(-c2ccc(N3CCCCCC3)c([N+](=O)[O-])c2)o1,9,0,5,-4,10,-1
CCOC(=O)c1ccc(N=c2sc(C(=O)OC)cc(=O)n2CCCN2CCOCC2)cc1,57*!,0,1,35,-5,-2
CC(=O)Nc1nc(C)c(-c2csc(Nc3cccc(C(C)=O)c3)n2)s1,-1,0,66*,42,-2,3
O=C(Nc1ncccc1O)c1ccc(S(=O)(=O)Nc2ccccc2)cc1,9,0,3,-1,-8,-2
CCCCN1C(=O)/C(=C/C=C2\Oc3ccccc3N2CC)SC1=S,-365,0,-9,36,-136,287*
COc1ccc(-c2csc(NC(=O)c3ccccc3Br)c2C(=O)O)cc1,32,0,-6,34,-2,-2
COc1ccc(-n2nc(C(=O)NCC(=O)N3CCCC3)c3ccccc3c2=O)cc1Cl,14,0,-1,2,2,-1
CCCn1cc(S(=O)(=O)c2ccccc2)c(=O)c2cc(OCC)ccc21,75*,0,-2,1,0,1
N#C/C(=N\Nc1cccc(Cl)c1)C(=O)c1ccccc1,47,0,-28,-1,1,58*
CCOC(=O)C1(C)NC(c2cccs2)C2C(=O)N(c3ccc(C)cc3)C(=O)C21 (stereo unspecified),-3,0,2,-3,0,-3
O=C(COc1ccccc1)NCC(=O)Nc1cccc(S(=O)(=O)NC2=NCCC2)c1,-5,0,6,-3,-1,1
C=CCNC(=S)NNC(=O)C(CCCC)CC(C)O (stereo unspecified),5,5,5,-13,-8,-3
